Assay outcomes deposited in PubChem by Sanford-Burnham Center for Chemical Genomics.
Rows were chosen to be rich in hits. Some 3.1% of all compounds tested hit in one or more screens of this group.
C8 TRAIL sens = viability loss with TRAIL in NB7+C8 cells, primary screen, TRAIL sensitizer project, cell-based, ATPlite luminescence; inhibition (viability loss, TRAIL sensitization), % at 10 µM; 360,000 compounds, 1% hits;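 active = compounds causing at least 50% loss of cell viability in the single-dose screen, relative to plate controls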
KKLEB cytotox = cytotoxicity in KKLEB CF airway cells, primary screen, cytotoxicity control for CF NF-kB inhibitor project, cell-based, uHTS, fluorescence assay plates. KKLEB CF airway cells viability, ATPlite luminescence, overnight; stronger effect = lower value; cells stimulated with P. aeruginosa culture filtrate. activity change (cytotoxicity), % at 5 µM. 360,000 compounds, 0.36% hits;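 active = corrected activity change at or below -50% at 5 µM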
CF NFkB inh = inhibitors of PAF-induced NF-kB signaling, primary screen, cell-based, GFP fluorescence, uHTS. inhibition, % at 5 µM. 360,000 compounds, 0.86% hits. KKLEB NF-kB-GFP reporter, GFP fluorescence overnight;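 active = at least 50% inhibition at 5 µM, scaled per plate between neutral and stimulator controls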;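 note: PAF is a Pseudomonas aeruginosa culture filtrate used as stimulus; plate controls were PAF-stimulated DMSO wells for no effect and unstimulated DMSO wells for full effect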
HIF-2a block = HIF-2a reporter inhibitors, primary screen, luminescence, 786-0 RCC cells | 786-0 RCC cells HIF-2a reporter, luciferase luminescence, overnight | 360,000 compounds, 0.72% hits | inhibition, % at 18.8 µM;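 active = inhibition of the luminescence signal of 40% or more relative to plate controls, in a single-dose primary screen at 18.75 µM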
Peg3 promoter = Peg3 promoter-driven luciferase inhibitors, primary screen, cell-based, HeLa, luciferase luminescence. inhibition, % at 20 µM. HeLa PEG-Prom luciferase reporter, overnight. AID 588405, 2011. 360,000 compounds, 1.7% hits;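 active = inhibition of at least 50% at 20 µM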
PPC-1+TRAIL kill = compounds killing PPC-1 cancer cells with TRAIL present, primary screen, TRAIL potentiator project, ATPLite luminescence, uHTS; PPC-1 cells + TRAIL, ATPLite viability luminescence; cell killing (% activity), % at 4 µM or 5 µM; 220,000 compounds, 0.41% hits;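 active = cell killing above 50% in the first pass at 4 µM, then a duplicate retest at 5 µM averaging 50% or more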;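 note: plate controls were cells with TRAIL plus DMSO for no effect and medium-only wells lacking cells for full effect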
The depositor's hits bear a star; x = no result given.

SMILES | C8 TRAIL sens | KKLEB cytotox | CF NFkB inh | HIF-2a block | Peg3 promoter | PPC-1+TRAIL kill
CC1CC(C)CN(C(=O)CSc2ncnc3sccc23)C1 (configuration not stated) | -4 | -4 | 2 | -52 | -20 | x
CCCCN1C(=O)c2ccc(C(=O)NC3(C)CCS(=O)(=O)C3)cc2C1=O (configuration not stated) | 4 | -10 | 14 | 8 | -5 | x
CCOC(=O)c1nc(NNC(=O)c2ccc([N+](=O)[O-])cc2)sc1C | 40 | 9 | -10 | -20 | 68* | x
CCCS(=O)(=O)c1c(S(=O)(=O)CCC)c2c(C)cccn2c1C(=O)N/N=C/c1cc(O)cc(O)c1 | -2 | 0 | 11 | 10 | 53* | 33
CCCCN(C(=O)c1cc(=O)[nH]c2ccccc12)c1c(N)n(CCC)c(=O)[nH]c1=O | x | x | x | x | x | 2
Cc1ccccc1S(=O)(=O)N(C)C[C@@H]1OCc2cnnn2CCCC(=O)N([C@@H](C)CO)C[C@H]1C | 6 | 10 | -12 | 8 | -5 | x
COc1cc(C(=O)OC(C)c2ccc(F)cc2)ccc1OCC(=O)N1CCOCC1 (configuration not stated) | -11 | -12 | 10 | 6 | 11 | x
O=C(CCN1C(=O)/C(=C\c2ccccc2F)SC1=S)N1CCCCC1 | 27 | 0 | 96* | 8 | 104* | x
CCCc1ccc(-c2cc(C(=O)NCCc3ccc(S(N)(=O)=O)cc3)c3ccccc3n2)cc1 | 58* | -9 | -30 | -191 | -178 | 38
Cc1cc(Cl)c2ccc3ccccc3c2n1 | 0 | 4 | 2 | 13 | -15 | 1
C/C(=N\NC(=O)c1ccn(C)n1)c1cccc(NC(=O)c2ccc(C)s2)c1 | 58* | 5 | -21 | -142 | -209 | 46
C[C@H]1CN([C@@H](C)CO)C(=O)c2cc(Br)cnc2O[C@@H]1CN(C)S(C)(=O)=O | -16 | 19 | -24 | -5 | 5 | x
Cc1ccc2nc(-c3cccnc3)cc(C(=O)N3CCN(c4ccc([N+](=O)[O-])cc4)CC3)c2c1 | 30 | -21 | 3 | 19 | 100* | 20
CC[C@H](C)[C@@H](CN[C@H](C)CNC)NCCC(c1ccccc1)c1ccccc1 | -43 | -11 | 20 | -3 | 98* | x
Cc1c(C(=O)N2CCN(Cc3ccc4c(c3)OCO4)CC2)sc2ncnc(N3CCN(c4ccccc4)CC3)c12 | 26 | 9 | -24 | -3 | 58* | x
Cn1c(N)c(C(=O)COC(=O)c2cc(S(=O)(=O)N3CCOCC3)ccc2F)c(=O)n(C)c1=O | 64* | -10 | -8 | -15 | 89* | x
Cc1ccc(C(=O)NC(=C(Cl)Cl)S(=O)(=O)c2ccc(Cl)cc2)cc1 | 1 | -12 | 8 | 40 | 58* | -4
Cc1ccc(NC(=O)CSc2ccc(Br)cc2)cc1S(=O)(=O)N1CCOCC1 | 7 | 9 | 12 | -28 | 11 | x
Cc1ccc(C(=O)N/C(=C\c2cn(C)c3ccccc23)C(=O)NCCCN2CCOCC2)cc1 | 6 | -4 | 10 | 4 | -5 | x
CC1CC2C3CCC4=CC(=O)C=CC4(C)C3(F)C(O)CC2(C)C1(O)C(=O)CO (configuration not stated) | -25 | 49 | 77* | 25 | 5 | 8
Cc1ccc(C(=O)NCCn2c(N)c(C#N)c3nc4ccccc4nc32)cc1 | -8 | 13 | -17 | 1 | -17 | 73*
O=C(Nc1nnc(/N=C/c2ccco2)s1)c1ccc(F)cc1 | 50* | 9 | 5 | -80 | -74 | -1
C/C(=N\Nc1nc2ccccc2[nH]1)c1ccccn1 | 58* | -22 | 27 | -150 | -95 | x
CCc1ccc(C(=O)Nc2cc(C)ccc2F)s1 | 53* | -1 | -16 | -214 | -40 | 10
Cn1c(=O)c2cc(NC(=O)NCc3ccccc3)ccc2n1Cc1ccc(Cl)cc1 | -7 | -10 | 10 | 2 | 16 | x
SMILES | C8 TRAIL sens | KKLEB cytotox | CF NFkB inh | HIF-2a block | Peg3 promoter | PPC-1+TRAIL kill
COCCC1CCCCN1C(=O)c1cc(COc2ccc(C)nc2)on1 (configuration not stated) | 4 | -95* | 69* | -65 | -53 | x
COc1ccc(C(=O)Nc2ccc3[nH]ncc3c2)cc1 | 75* | -16 | 20 | -170 | -179 | x
CCC1(C)Cc2c(sc3nnn(CC(=O)Nc4cccc5ccccc45)c(=O)c23)CO1 (configuration not stated) | -11 | 5 | -16 | 9 | 56* | -26
CC(=O)C1=C(c2ccc(Br)cc2)C(=O)c2ccccc2C1=O | 27 | -12 | 81* | 30 | 96* | 23
CC(C)(C)NC(=O)C1C(c2ccccc2)=Nc2ccccc2N1C(=O)c1ccc(C(F)(F)F)cc1 (configuration not stated) | -8 | x | x | -58 | x | x
O=C(CSc1nnc(-c2ccncc2)n1Cc1ccco1)Nc1nc(-c2ccccc2)cs1 | 30 | -55* | 43 | 2 | 22 | -4
CCOC(=O)C1(C)CCCN1C(=O)c1ccc(F)c(Cl)c1 (configuration not stated) | 9 | -9 | -11 | 0 | 10 | x
CCN(CC)c1ccc(N=Nc2nn(C)c(C)c2[N+](=O)[O-])cc1 | 63* | 8 | -10 | -178 | -162 | 42
CC(=O)Nc1cc(-c2ccccc2CN(C)C)cn2c(-c3ccc(F)c(Cl)c3)cnc12 | 1 | -6 | -12 | 11 | 3 | x
O=C(CCN1C(=O)/C(=C\c2ccccc2Cl)SC1=S)N1CCN(c2ccccc2)CC1 | 8 | 8 | 4 | 60* | 100* | 16
Cc1noc2ncnc(Oc3cc(Cl)ccc3Cl)c12 | 3 | -7 | -27 | 14 | 94* | 6
CCN(CC(=O)Nc1ccc(NC(C)=O)cc1)C(=O)c1ccc(Sc2nncn2C)c([N+](=O)[O-])c1 | 3 | -4 | 1 | 9 | 0 | x
N/C(Cc1ccc(Cl)cc1)=N\OC(=O)c1ccc2ccccc2c1 | 95* | 9 | 17 | -1 | 105* | 6
CC(C)c1nnc(NC(=O)c2c(O)c3cccc4c3n(c2=O)CCC4)s1 | 60* | -7 | 11 | 17 | 9 | 9
O=C(Nc1nnc(SCC(=O)N2CCCc3ccccc32)s1)c1ccc2ccccc2c1 | 83* | -50* | 5 | -179 | -210 | 64*
COc1ccc2nc3cc(Cl)ccc3c(Nc3cc(CN4CCCC4)c(O)c(CN4CCCC4)c3)c2n1 | 79* | 3 | 30 | 14 | 97* | x
c1ccc(-c2nc3ccccc3[nH]2)nc1 | 18 | -3 | -2 | -168 | -189 | 23
COc1ccc(S(=O)(=O)N2CCCOC2CNC(=O)C(=O)NCc2ccccn2)cc1 (configuration not stated) | -14 | 10 | -29 | -2 | 8 | x
Cc1cc(C)c2cc(C#N)c(NCCNC(=O)c3ccncc3)nc2c1 | -2 | x | x | 4 | x | x
O=C(Nc1cccc(Cl)c1)Nc1ccnc(-c2cccnc2)n1 | 2 | 10 | -107 | -73 | 78* | 12
COc1cccc2cc(-c3ccccc3)c(=O)oc12 | 29 | 5 | -29 | -237 | -279 | 25
Cc1ccccc1-c1noc(CNC(=O)c2ccco2)n1 | 0 | -5 | 12 | -15 | -11 | x
